Test results as given in PubChem BioAssay (Tox21).
Results filed as inconclusive are left out. Entries that show only a call come without a potency. The source made the active and inactive calls. Calls follow the shape of the dose curve; as a rule, active = well fitted cell-killing curve with a large enough effect in the repeat runs; inconclusive = weak or mixed curves, or effect the other way; inactive = flat fitted curve, though single readings scatter.

Assays:
[1] = cAMP Responsive Elements (CRE) small molecule antagonists, cell-based qHTS assay: qHTS cell viability counter screen (AID 2060913); also: nearly all actives have a fitted effect of over 40% in size
Method in brief: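 Steps: cells plated and held 18 hrs at 37 C/5% CO2; compounds and NKH477 (0.25 uM final) added; 3 hrs incubation; reporter substrate read; CellTiter-Glo added to measure cytotoxicity by luminescence.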

[2] = cAMP Responsive Elements (CRE) small molecule agonists, cell-based qHTS assay: qHTS cell viability counter screen (AID 2060914);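 also: viability read after 3 h of compound exposure; nearly all actives have a fitted effect of over 50% in size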
Method in brief: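 HEK 293T CRE-bla; DMEM + 10% dialyzed FBS, 25 mM HEPES; 18 h pre-incubation; compound 3 h, 37 °C/5% CO2; CellTiter-Glo added after reporter read; luminescence after 30 min RT.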

| SMILES | Potency [1] | Potency [2] |
| --- | --- | --- |
| O=c1n(Cl)c(=O)n(Cl)c(=O)n1Cl | inactive | inactive |
| CC[C@@H](CO)NC(=O)[C@@H]1C=C2c3cccc4[nH]cc(c34)C[C@H]2N(C)C1 | inactive | inactive |
| Cc1ccc(N)cc1C | inactive | inactive |
| O=[N+]([O-])c1ccccc1O | inactive | inactive |
| BrCCCBr | inactive | inactive |
| CC(O)CN1CCN(CC(=O)[O-])CCN(CC(=O)[O-])CCN(CC(=O)[O-])CC1.[Gd+3] (stereo not drawn) | inactive | inactive |
| CNC(=O)O/N=C/C(C)(C)S(C)(=O)=O | inactive | inactive |
| CCOC(=O)CCl | inactive | inactive |
| CC(=O)CN(CC(C)=O)N=O | inactive | inactive |
| C[C@]12CCC(=O)C(O)=C1CC[C@@H]1[C@@H]2CC[C@]2(C)C(=O)CC[C@@H]12 | inactive | inactive |
| NP(N)(=O)NC(=O)c1ccc(F)cc1 | inactive | inactive |
| CN(CCCC(O)c1cccnc1)N=O (stereo not drawn) | inactive | inactive |
| C[N+]1(C)[C@@H]2CC[C@H]1CC(OC(=O)C(CO)c1ccccc1)C2 (stereo partly drawn) | inactive | inactive |
| COc1ccc(C(=O)c2c(C)n(CCN3CCOCC3)c3ccccc23)cc1 | inactive | inactive |
| CCN | inactive | inactive |
| c1cc[n+]2c(c1)-c1cccc[n+]1CC2 | inactive | inactive |
| Nc1ccc(Cl)cc1C(=O)c1ccccc1 | inactive | inactive |
| ClCC(Br)CBr (stereo not drawn) | inactive | inactive |
| CC[n+]1ccccc1 | inactive | inactive |
| N#Cc1c(Cl)c(Cl)c(Cl)c(C#N)c1Cl | inactive | inactive |

| SMILES | Potency [1] | Potency [2] |
| --- | --- | --- |
| N#Cc1ccncc1 | inactive | inactive |
| O=C(N[C@H]1CN2CCC1CC2)c1ccc2c(c1)OCCO2 | inactive | inactive |
| Nc1nc(N)nc(Cl)n1 | inactive | inactive |
| NNC(N)=S | inactive | inactive |
| CCOP(O)OCC | inactive | inactive |
| CCC(C)Nc1c([N+](=O)[O-])cc(C(C)(C)C)cc1[N+](=O)[O-] (stereo not drawn) | inactive | inactive |
| O=C(O)c1c(Cl)ccc2cc(Cl)cnc12 | inactive | inactive |
| CCSC(=O)N1CCCCCC1 | inactive | inactive |
| NC(=O)CF | inactive | inactive |
| OCC(Cl)CCl (stereo not drawn) | inactive | inactive |
| COC(=O)c1ccc(CBr)cc1 | inactive | inactive |
| O=S(=O)(Oc1ccc(Cl)cc1)c1ccc(Cl)cc1 | inactive | inactive |
| ClC1C(Cl)C(Cl)C(Cl)C(Cl)C1Cl (stereo not drawn) | inactive | inactive |
| O=c1[nH]oc2c1CCNC2 | inactive | inactive |
| CCCN | inactive | inactive |
| CCCN(CC1CC1)c1c([N+](=O)[O-])cc(C(F)(F)F)cc1[N+](=O)[O-] | inactive | inactive |
| Cc1cccc(N)c1C | inactive | inactive |
| O=[N+]([O-])c1ccc(Oc2ccc(Cl)cc2Cl)cc1 | inactive | inactive |
| CCC#N | inactive | inactive |
| c1ccc(N=Nc2ccccc2)cc1 | inactive | inactive |

| SMILES | Potency [1] | Potency [2] |
| --- | --- | --- |
| Brc1ccc(Br)cc1 | inactive | inactive |
| CCCCCCCCCBr | inactive | inactive |
| CC(Oc1cccc(Cl)c1)C(=O)O (stereo not drawn) | inactive | inactive |
| CCOP(=S)(S)OCC | inactive | inactive |
| CC(C)(C)NCC(O)c1cc(Cl)c(N)c(C(F)(F)F)c1 (stereo not drawn) | inactive | inactive |
| CC(=O)[C@H]1CC[C@H]2[C@@H]3CC[C@H]4C[C@](C)(O)CC[C@]4(C)[C@H]3CC[C@]12C | inactive | inactive |
| COC(C)(C)CCC[C@H](C)C/C=C/C(C)=C/C(=O)OC(C)C | inactive | inactive |
| ClC1(Cl)C2(Cl)C3(Cl)C4(Cl)C(Cl)(Cl)C5(Cl)C3(Cl)C1(Cl)C5(Cl)C24Cl (stereo not drawn) | inactive | inactive |
| C[N+](C)(C)Cc1ccccc1 | inactive | inactive |
| CC1(C)[C@H](C=C(Cl)Cl)[C@@H]1C(=O)O[C@@H](C#N)c1cccc(Oc2ccccc2)c1 | inactive | inactive |
| COC(=O)C1(O)c2ccccc2-c2ccccc21 | inactive | inactive |
| OCc1ccco1 | inactive | inactive |
| ClC(Br)Br | inactive | inactive |
| ClCBr | inactive | inactive |
| CC(C)CCCCCOC(=O)c1ccccc1C(=O)OCCCCCC(C)C | inactive | inactive |
| CSc1nc(N=[N+]=[N-])nc(NC(C)C)n1 | inactive | inactive |
| C#CC(C)(C)NC(=O)c1cc(Cl)cc(Cl)c1 | inactive | inactive |
| COC(=O)/C=C(\C)OP(=O)(OC)OC | inactive | inactive |
| Brc1cccc(-c2ccccc2)c1 | inactive | inactive |
